KCNQ2 inh – KCNQ2 (rat) channel inhibition; B-score at 10 µM; 310,000 tested, 1.1% active; CHO-K1 KCNQ2, FluxOR thallium flux, 20 min; stronger effect = lower value; AID 2156;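 active means fluorescence ratio B-score at most minus 3 library SDs, with starting brightness B-score within 2 library SDs, cut at about -5.5 in these data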
Target sequence (O88943 whole entry, looked up): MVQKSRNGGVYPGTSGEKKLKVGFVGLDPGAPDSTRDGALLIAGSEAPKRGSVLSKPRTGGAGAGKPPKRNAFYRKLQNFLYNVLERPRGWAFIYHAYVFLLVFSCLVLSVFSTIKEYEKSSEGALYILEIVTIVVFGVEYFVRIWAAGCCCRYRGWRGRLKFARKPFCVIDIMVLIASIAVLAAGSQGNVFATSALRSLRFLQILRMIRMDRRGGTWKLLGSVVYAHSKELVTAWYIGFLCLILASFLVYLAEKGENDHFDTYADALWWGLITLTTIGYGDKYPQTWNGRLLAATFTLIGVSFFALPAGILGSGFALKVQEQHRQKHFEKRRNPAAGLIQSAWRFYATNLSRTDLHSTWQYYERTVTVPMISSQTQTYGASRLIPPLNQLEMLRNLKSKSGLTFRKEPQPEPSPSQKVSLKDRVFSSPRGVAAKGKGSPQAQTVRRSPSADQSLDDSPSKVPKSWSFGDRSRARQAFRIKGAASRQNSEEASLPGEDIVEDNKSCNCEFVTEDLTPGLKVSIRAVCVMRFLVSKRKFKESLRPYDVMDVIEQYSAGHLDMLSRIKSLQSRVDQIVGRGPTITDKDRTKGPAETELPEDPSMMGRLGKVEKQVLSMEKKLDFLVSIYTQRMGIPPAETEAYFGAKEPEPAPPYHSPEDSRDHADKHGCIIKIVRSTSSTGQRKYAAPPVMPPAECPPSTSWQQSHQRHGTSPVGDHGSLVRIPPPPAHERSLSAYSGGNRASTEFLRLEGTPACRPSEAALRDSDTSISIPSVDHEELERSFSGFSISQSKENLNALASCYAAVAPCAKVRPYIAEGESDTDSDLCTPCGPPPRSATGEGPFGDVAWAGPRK
KCNQ2 enhance – KCNQ2 (rat) channel potentiation; B-score at 10 µM; 310,000 tested, 0.54% active; AID 2239; CHO-K1 KCNQ2, FluxOR thallium flux fluorescence; stronger effect = higher value;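 active means fluorescence ratio B-score at least 3 SD of library B-scores, with initial fluorescence B-score within 3 of them, cut at about 5.3 in these data; same plate scores as AID 2156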;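 further: B-score of peak minus minimum over baseline fluorescence ratio after K+ and Tl+ stimulus; positive B-score means potentiation of KCNQ2 with more thallium influx and brighter signal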
* marks the source's active call; other numbers are inactive results; i = inactive; / = no result given. Sampled rows, rich in hits. Any-hit rate of the full collection: about 1.6%.

SMILES | KCNQ2 inh | KCNQ2 enhance
CC1CCc2cc(F)ccc2N1C(=O)C12CCC(C)(C(=O)O1)C2(C)C (centres undefined) | i | /
CCCN(CCC)c1nc(C#N)nc(N(CCC)CCC)n1 | -7.9* | -7.9
CN(C)C(=O)c1c2c(nc3ccccc13)-c1ccccc1CC2 | -6.1* | -6.1
Cc1ccccc1OCC(=O)NNC(=O)c1cc(S(=O)(=O)N2CCOCC2)ccc1N1CCCC1 | i | 0.19
Cn1nnnc1SCC(=O)NC(=O)c1cccc([N+](=O)[O-])c1 | i | 1.6
CCCNC(=S)Nc1ccc(Br)cc1 | i | 2.3
NC1=NC(=O)/C(=C\c2ccsc2)S1 | i | 0.17
Cc1cc2oc(C(=O)N(Cc3ccccc3)c3ccccn3)cc(=O)c2cc1Cl | i | 1.1
COc1cc(-c2nc(C(=O)NCC3CCCO3)cc3c2[nH]c2ccccc23)cc(OC)c1OC (centres undefined) | -6.7* | -6.7
Cc1ccnn1CC(=O)N/N=C/c1cn[nH]c1-c1ccccc1 | i | /
COC(=O)c1ccc2c(=O)n(CCN3CCOCC3)c(SCC(=O)Nc3ccc(OC)cc3OC)nc2c1 | i | /
O=C(O)CSc1nnc(-c2cccc(S(=O)(=O)N3CCOCC3)c2)n1-c1cccc(Cl)c1 | i | /
O=C(NC1CCSc2ccccc21)c1ccc(F)cc1 (centres undefined) | i | /
O=C(NC(=S)NC1CCCC1)c1ccccc1Br | i | 1.9
O=C(CSc1nnc(CCc2ccccc2)n1-c1ccc(Cl)cc1)NCc1ccccc1 | -7.4* | -7.4
CCOC(=O)c1c(C=O)c(C)n(Cc2ccccc2Cl)c1C | -5.8* | -5.8
O=C1c2ccsc2SCCN1Cc1c(Cl)cccc1Cl | -6.7* | -6.7
COc1ccc(CCN2C(=O)CC(NNc3ccc([N+](=O)[O-])cc3)C2=O)cc1OC (centres undefined) | i | /
C=CCNC(=S)Nc1sc2c(c1C(=O)OCC)CC(C)(CC)OC2 (centres undefined) | i | 9.9*
CC(=O)c1c(C)c(C)c2n1CCn1c(C)ccc1-2 | i | 0.13
CC(C)Cc1nnc(NC(=O)CCC(=O)N2CCN(C3CCCC3)CC2)s1 | i | 1.6
CN(Cc1ccccc1)CC1CCCN(CCc2ccccc2F)C1 (centres undefined) | i | /
CCCSc1cc(NCCOC(=O)CCC)c([N+](=O)[O-])c2nonc12 | i | /
Cc1ccc(CNC(=S)NC2CCC(C(C)(C)C)CC2)cc1 (centres undefined) | -6.9* | -6.9
COc1ccc(C(=O)NC(=S)N2CCNC(=O)C2)cc1Br | i | 1.3
SMILES | KCNQ2 inh | KCNQ2 enhance
O=C(O)C(Cc1ccccc1)N1C(=O)c2ccccc2C1=O (centres undefined) | i | 1.3
O=C(NCCc1c[nH]c2ccccc12)c1cc2sccc2n1Cc1ccccc1 | -6.5* | -6.5
COCCN(C(=S)Nc1ccc(OC)cc1)C(C)c1cccs1 (centres undefined) | i | 1.4
Cc1nc(CSc2ccc(Cl)cc2)cc(NCc2ccccc2)n1 | -5.7* | -5.7
CNC(=O)c1cccc(NC(=O)c2ccccc2OCc2ccccc2)c1 | i | 0.99
O=C(CCNS(=O)(=O)c1ccc(Br)s1)NCc1ccc(F)cc1 | i | 0.09
O=C(O)c1ccccc1C(=O)NC1CCCCNC1=O (centres undefined) | i | 0.23
CCC(C)(C)NC(=O)CSc1nc(Cc2ccccc2)nc2ccccc12 | -6.3* | -6.3
NNc1ccc2c(C(F)(F)F)cc(C(F)(F)F)nc2n1 | i | 0.33
Cc1ccccc1CC(=O)NC1CCCc2ccccc21 (centres undefined) | i | /
Fc1ccccc1SCc1nnc(-c2ccccc2Br)o1 | i | /
COC(=O)Cc1ccc(NC(=S)NNC(=O)C2CC2)cc1 | i | 0.07
CCC(C)(C)NC(=O)C(C(C)C)N(CC1CCCO1)C(=O)CNS(=O)(=O)c1ccccc1 (centres undefined) | i | /
O=C(NCC1CCCO1)c1ccc2c(=O)n(Cc3cccc(Br)c3)c(=S)[nH]c2c1 (centres undefined) | i | /
COC(=O)c1ccc(COc2ccccc2/C=C(\C#N)C(=O)Nc2c(C)cc(C)cc2C)cc1 | -7.2* | -7.2
COc1ccccc1C1CN=NC12CCCc1ccccc1C2=O (centres undefined) | i | /
CC1CCN(c2nnc(-c3ccccc3)c3ccccc23)CC1 | -5.8* | -5.8
Cc1ccc(S[C@@H](CCN2CC[C@H](C(C)(C)C)CCC2=O)c2ccccc2)cc1 | -5.8* | -5.8
COc1ccc2nc(SC(C(=O)c3ccccc3)c3ccccc3)nc(C)c2c1 (centres undefined) | -5.6* | -5.6
CC1=CCC2C(=O)N(c3cccc(C(=O)Nc4ccccc4Cl)c3)C(=O)C2C1 (centres undefined) | i | /
CCN(CC)C(=O)Oc1ccc(Cl)c2cccnc12 | i | /
COc1ccc(C(=O)N(C)c2ccccc2C(=O)NCCc2ccccc2)cc1 | i | /
O=C(O)CNS(=O)(=O)c1ccc(C2CCCCC2)cc1 | i | 1.6
CCCN1CCc2c(sc(NC(=O)C3CCN(S(=O)(=O)c4cccs4)CC3)c2C(N)=O)C1 | i | 0.97
Cc1cc(N/N=C/c2ccccc2Cl)nc(NCc2ccccc2)n1 | -6.4* | -6.4
SMILES | KCNQ2 inh | KCNQ2 enhance
CC1CN(C(=O)COC(=O)c2ccc(Cl)nc2)CC(C)O1 (centres undefined) | i | 0.25
CCc1ccc(C(C)NC(=O)C2(C)CC2(Br)Br)cc1 (centres undefined) | i | 0.22
CCCCn1c(SCC(=O)c2ccc3c(c2)NC(=O)CO3)nc2cc(S(N)(=O)=O)ccc21 | i | 0.47
COc1cc(NC(=O)CCCNC(=O)Cn2cnc3sc(C)c(C)c3c2=O)cc(OC)c1OC | i | 0.02
COc1ccc(CN(C(C)=O)c2cccc(C)c2C)cc1 | i | /
COc1ccc(/C=C2\C(=O)N(Cc3ccc(F)cc3)CC(=O)N2Cc2ccccc2)cc1 | -6.1* | -6.1
OC(COc1ccc(Cl)cc1)CN1CCC(Cc2ccccc2)CC1 (centres undefined) | i | /
COc1ccc(CCNC(=O)c2cc(C(=O)c3cc(C)ccc3O)cn(CCc3ccc(OC)cc3)c2=O)cc1 | -7.3* | -7.3
O=C(C1CCC(=O)N(C2CC2)C1)N1CCN(c2cccc(Cl)c2)CC1 (centres undefined) | i | /
CCOC(=O)C1CCN(S(=O)(=O)c2ccc(C)c(C)c2)CC1 | i | 1.2
CN(C)S(=O)(=O)c1cccc(-c2nnc3n2CCCCC3)c1 | i | /
COc1ccc2cc(C#N)c(SCC(=O)NNC(=O)Cc3ccccc3)nc2c1 | -6.2* | -6.2
O=C(CN1CCN(CC(=O)Nc2ccccc2F)CC1)Nc1ccc2c(c1)OCCO2 | i | 0.87
O=C(NC(=S)Nc1nc(-c2cccc3ccccc23)cs1)c1cc2ccccc2o1 | i | 8.2*
Clc1cccc(Cl)c1COn1nnc2ccccc21 | i | /
Cc1cccc(OCC(=O)OC(C)C(=O)Nc2ccc(S(=O)(=O)N3CCCCC3)cc2)c1 (centres undefined) | i | 1.9
Cc1ccc(-c2c(C(=O)NCc3ccc(F)cc3)oc(=O)c3ccccc23)cc1 | i | 9.2*
CCOC(=O)CNc1c(-c2ccc(O)cc2)nc2ccccn12 | i | /
O=C(NN=C1c2ccccc2-c2ccccc21)c1cccc(Br)c1 | i | 17*
COCCn1cc(C(=O)N2CCCC(C)C2)c2c3ccccc3n(C)c2c1=O (centres undefined) | -6.6* | -6.6

Screens as filed in PubChem.
